Hits are enriched below; roughly 10% of the tested compounds scored in any of these assays.
HEK cytotox: cytotoxic compounds in HEK 293 cells; HEK 293 viability, ATP luminescence (CellTiter-Glo), 48-72 h; Potency, µM (doses to about 115 µM), hits mostly inhibitors; hit rate 6.6% among 94,000; further: nearly all actives have a fitted effect of over 60% in size
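HEK 293 cells seeded at 250 cells/well were exposed to compound for 48 or 72 hr at 37 degree Celsius. Viability taken as ATP content by CellTiter-Glo luminescence.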
GPT2 inh: blocks human glutamate pyruvate transaminase 2. Potency, µM (doses to about 57.7 µM), hits mostly inhibitors. AID 1671188. Recombinant GPT2, coupled pyruvate oxidase/HRP Amplex Red fluorescence. Q8TD30. hit rate 0.25% among 100,000; further: nearly all actives have a fitted effect of over 60% in size
Target sequence (Q8TD30 whole entry, looked up): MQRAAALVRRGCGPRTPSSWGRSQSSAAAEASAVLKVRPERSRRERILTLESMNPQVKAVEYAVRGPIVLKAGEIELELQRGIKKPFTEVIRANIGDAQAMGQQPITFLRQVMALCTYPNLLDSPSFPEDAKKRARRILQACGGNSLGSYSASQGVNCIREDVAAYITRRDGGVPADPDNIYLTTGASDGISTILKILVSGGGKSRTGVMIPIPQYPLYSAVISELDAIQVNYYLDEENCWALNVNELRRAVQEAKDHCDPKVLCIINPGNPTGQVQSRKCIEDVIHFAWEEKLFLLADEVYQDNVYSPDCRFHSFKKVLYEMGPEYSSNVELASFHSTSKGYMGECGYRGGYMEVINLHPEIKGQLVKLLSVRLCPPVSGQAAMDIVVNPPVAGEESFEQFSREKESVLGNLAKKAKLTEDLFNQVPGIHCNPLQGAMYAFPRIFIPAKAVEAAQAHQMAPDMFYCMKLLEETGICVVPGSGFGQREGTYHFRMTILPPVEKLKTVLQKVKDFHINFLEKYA
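Recombinant GPT2 (10ng/uL) with 250uM a-KG and 2mM L-alanine, 30 min at room temperature, in HEPES pH 7.5 buffer. Pyruvate detected by pyruvate oxidase/HRP/Amplex Red fluorescence after 30 min in the dark; AOA (50uM) as positive control.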
FLuc inh: inhibitors of firefly (Photinus pyralis) luciferase; purified P. pyralis luciferase, luminescence, biochemical; P08659; Potency, µM (titrated, usually from 115 µM), usual class: inhibitors; AID 1347043; hit rate 2.5% among 76,000; further: nearly all actives have a fitted effect of over 65% in size
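Cell-free enzyme assay, 10nM P. pyralis luciferase, luciferin and ATP each at 10uM. Inhibition profiled over a 6-point titration, read as luminescence.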
hNpr1 antagonist: blocks ANP-stimulated signaling of human Npr1 receptor | P16066 | HEK293 hNpr1 GloSensor cGMP, ANP-stimulated luminescence | Potency, µM (series often up to 46.3 µM), usual class: inhibitors | hit rate 1.6% among 76,000 | AID 1347048; calls by dose curve; further: nearly all actives have a fitted effect of over 60% in size
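Compound pre-incubated 30 min at room temperature on GloSensor-loaded HEK293 cells stably carrying hNpr1 and the pGS-40F cGMP biosensor. Stimulation uses hNppA at 0.1 nM final; luminescence is taken at baseline and 20 min post-agonist.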
NIH3T3 tox: cytotoxic compounds in NIH 3T3 cells | NIH 3T3 viability, CellTiter-Glo ATP luminescence, 48-72 h | Potency, µM (series often up to 96.7 µM), usual class: inhibitors | hit rate 4.3% among 94,000; further: nearly all actives have a fitted effect of over 55% in size
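Cells were seeded at 400 per well, treated with pin-transferred compound, and kept 48 or 72 hr at 37 °C before CellTiter-Glo addition and luminescence imaging of cellular ATP.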
NPR1 antag cnf: hNpr1 antagonism, confirmation assay. shares compounds with hNpr1 antagonist. HEK293 hNpr1 cGMP GloSensor luminescence, ANP-stimulated. Potency, µM (highest dose often 57.6 µM), hits mostly inhibitors. hit rate 76% among 1,400. AID 1347044; calls by dose curve; further: nearly all actives have a fitted effect of over 70% in size
Npr2 selectivity: selectivity test of Npr1 antagonists against human Npr2; Potency, µM (titrated, usually from 57.6 µM), usual class: inhibitors; HEK293 hNpr2 GloSensor cGMP luminescence, CNP-stimulated; hit rate 67% among 1,400; shares compounds with hNpr1 antagonist; AID 1347046; calls by dose curve; further: nearly all actives have a fitted effect of over 70% in size
FLuc counter: inhibits firefly luciferase, false Npr1 antagonist flag; shares compounds with hNpr1 antagonist; purified FLuc enzyme, luminescence, Km substrate; Potency, µM (highest dose often 57.6 µM), usual class: inhibitors; hit rate 0.7% among 1,400; AID 1347047
GloSensor cGMP: control cell line activity, Npr1 antagonist counter-screen | AID 1347051 | HEK293 GloSensor cGMP, SNP-stimulated, luminescence | hit rate 69% among 1,400 | shares compounds with hNpr1 antagonist | Potency, µM (titrated, usually from 57.6 µM), most hits filed as inhibitors; calls by dose curve; further: nearly all actives have a fitted effect of over 70% in size
Each line names hits and unclear results; the compound was inactive in the other large screens (follow-up assays come after a bar, where shown). Unless noted, the call rests on the fitted dose curve; in most records, active means well fitted curve in the direction sought with a large enough effect; inconclusive means small, poorly fitted or top-dose-only effect, or another doubt; inactive means no such curve, though single readings can be large; an effect the other way counts as inactive or inconclusive.

CC1=C(C(=O)OC(C)C)C(c2ccc(C)cc2)CC(=O)N1Cc1cccc(C#N)c1 (centres undefined)	HEK cytotox 35µM, hNpr1 antagonist inconclusive, NIH3T3 tox inconclusive | NPR1 antag cnf inconclusive | Npr2 selectivity inconclusive | FLuc counter inactive | GloSensor cGMP inactive
CC1=NS(=O)(=O)N(C)C=C1C(=O)OCc1nc(-c2ccc(C(F)(F)F)cc2)no1	HEK cytotox 40µM, hNpr1 antagonist 10µM, NIH3T3 tox inconclusive | NPR1 antag cnf 9.7µM | Npr2 selectivity 11µM | FLuc counter inactive | GloSensor cGMP 9.7µM
Cc1ccccc1C(=O)N1CCCC(C(=O)N2CCC(c3nc4ncccc4[nH]3)CC2)C1 (centres undefined)	none (no result: FLuc inh, hNpr1 antagonist)
Cc1ccc(-n2nc(C)c([C@@H]3C=C[C@@H](NC(=O)CC(C)(C)CC(=O)O)C3)c2C)cc1Cl	NIH3T3 tox inconclusive
CC1=NS(=O)(=O)N(C)C=C1C(=O)OCc1noc(-c2cccs2)n1	HEK cytotox inconclusive, hNpr1 antagonist 10µM, NIH3T3 tox inconclusive | NPR1 antag cnf 21.7µM | Npr2 selectivity 19.3µM | FLuc counter inactive | GloSensor cGMP 21.7µM
O=C(C1CCN(C(=O)N2CC3CC(C2)[C@H]2CCCC(=O)N2C3)CC1)N1CCc2ccccc2C1 (some centres undefined)	none
O=C1Nc2ccccc2OCC12CCN(Cc1ccc(C(F)(F)F)cc1)CC2	HEK cytotox inconclusive, hNpr1 antagonist 11µM | NPR1 antag cnf 24µM | Npr2 selectivity 24µM | FLuc counter inactive | GloSensor cGMP 24µM
CCOC(=O)c1ccc(NC(=O)N2Cc3[nH]cnc3C[C@H]2c2nc(-c3cccc(C)c3)no2)cc1	HEK cytotox inconclusive, FLuc inh inconclusive, NIH3T3 tox inconclusive
O=C(c1ccc2c(c1)OCO2)N1CCCN(c2cc(-c3ccc(Br)cc3)[nH]n2)CC1	HEK cytotox inconclusive, GPT2 inh inconclusive, hNpr1 antagonist 17.8µM, NIH3T3 tox inconclusive | NPR1 antag cnf 24.3µM | Npr2 selectivity 24.3µM | FLuc counter inactive | GloSensor cGMP 30.6µM
COc1cc2c(cc1OC)C(CNC(=O)c1ccc(C)cc1)N(C(=O)Nc1ccccc1F)CC2 (centres undefined)	HEK cytotox inconclusive
CCC1=C(C(=O)OC)C(c2ccccc2Cl)N2C(CC(=O)N(C)Cc3ccccc3)=CSC2=N1 (centres undefined)	HEK cytotox inconclusive, hNpr1 antagonist inconclusive, NIH3T3 tox inconclusive | NPR1 antag cnf inconclusive | Npr2 selectivity inconclusive | FLuc counter inactive | GloSensor cGMP inconclusive
COc1ccc(-c2noc(CC3CCN(C(=O)c4cc(Cl)ccc4OC)CC3)n2)cc1	HEK cytotox 32µM, NIH3T3 tox inconclusive | NPR1 antag cnf 22µM | Npr2 selectivity 24µM | FLuc counter inactive | GloSensor cGMP 22µM
Oc1ccc(-c2nc(C3CC3)nc3c2CN(Cc2ccccc2C(F)(F)F)CC3)cc1	HEK cytotox inconclusive, GPT2 inh inconclusive, NIH3T3 tox inconclusive
COc1ccc(NC(=O)c2cc3n(n2)CC(c2ccc(Br)cc2)OC3)cc1OC (centres undefined)	HEK cytotox 44.7µM, hNpr1 antagonist inconclusive, NIH3T3 tox inconclusive | NPR1 antag cnf inconclusive | Npr2 selectivity inactive | FLuc counter inactive | GloSensor cGMP inconclusive
O=C(c1cccc(Br)c1)N1CCN(c2ccnc3ccnn23)CC1	HEK cytotox inconclusive, NIH3T3 tox inconclusive (no result: FLuc inh, hNpr1 antagonist)
CN(C)c1cccc(C(=O)N2CCNc3cnc(Nc4cccc(C(F)(F)F)c4)nc3C2)c1	HEK cytotox inconclusive, hNpr1 antagonist 15.8µM, NIH3T3 tox inconclusive | NPR1 antag cnf 21.7µM | Npr2 selectivity 24.3µM | FLuc counter inactive | GloSensor cGMP 19.3µM
COc1ccc(CC(=O)N2CCC(Cc3nc(-c4ccc(F)cc4)no3)CC2)cc1	HEK cytotox inconclusive, hNpr1 antagonist 5.62µM, NIH3T3 tox inconclusive | NPR1 antag cnf 7.69µM | Npr2 selectivity 6.85µM | FLuc counter inactive | GloSensor cGMP 6.11µM
O=C(NC1CC1)c1cc(-c2ccccc2F)cc2c1OCCN2Cc1cccnc1	HEK cytotox 100µM, NIH3T3 tox 89µM | NPR1 antag cnf inconclusive | Npr2 selectivity inconclusive | FLuc counter inactive | GloSensor cGMP inactive
COC[C@@H]1CN(Cc2cc(OC)cc(OC)c2)C[C@H]1C(=O)N(C)C	none
O=C(NCc1cccc(F)c1)c1nc2cccnc2n(Cc2ccccc2)c1=O	HEK cytotox inconclusive, NIH3T3 tox inconclusive (no result: FLuc inh, hNpr1 antagonist)
Cc1ccc(C2Cn3nnc(-c4noc(-c5ccoc5)n4)c3CO2)cc1 (centres undefined)	hNpr1 antagonist inconclusive | NPR1 antag cnf inconclusive | Npr2 selectivity inconclusive | FLuc counter inactive | GloSensor cGMP inactive
O=C(c1[nH]nc2c1CCc1ccccc1-2)N1CCC(c2noc(-c3cccnc3)n2)C1 (centres undefined)	HEK cytotox 35.5µM, hNpr1 antagonist 12.6µM, NIH3T3 tox inconclusive | NPR1 antag cnf 21.7µM | Npr2 selectivity 24.3µM | FLuc counter inactive | GloSensor cGMP 21.7µM
O=C(NCCCn1ccnc1)c1nc(-c2ccccc2)cc2[nH]ccc12	HEK cytotox inconclusive, hNpr1 antagonist inconclusive, NIH3T3 tox inconclusive | NPR1 antag cnf inconclusive | Npr2 selectivity inconclusive | FLuc counter inactive | GloSensor cGMP inactive
Cc1ccc(C(=O)N[C@H]2CO[C@H]3[C@@H]2OC[C@@H]3n2nnnc2Oc2ccccc2)cc1	HEK cytotox inconclusive, hNpr1 antagonist 8.91µM, NIH3T3 tox inconclusive | NPR1 antag cnf 11.1µM | Npr2 selectivity 15.7µM | FLuc counter inactive | GloSensor cGMP 9.94µM
C[C@]1(CO)C2CC[C@@H](O)[C@@H](CC(=O)NCc3cccs3)[C@]2(C)CC[C@H]1OC(=O)NC1CCCCC1 (some centres undefined)	HEK cytotox inconclusive, NIH3T3 tox inconclusive
C[C@H]1CC[C@@]2(OC1)O[C@H]1CC3[C@@H]4CC[C@@H]5C[C@@H](O[C@@H]6O[C@H](CO)[C@@H](O[C@@H]7O[C@H](CO[C@@H]8OC[C@@H](O)[C@H](O)[C@H]8O)[C@@H](O[C@@H]8O[C@H](CO)[C@H](O)[C@H](O)[C@H]8O)[C@H](O)[C@H]7O)[C@H](O)[C@H]6O)CC[C@]5(C)C4CC[C@]3(C)[C@H]1[C@@H]2C (some centres undefined)	none (no result: HEK cytotox, FLuc inh, hNpr1 antagonist, NIH3T3 tox)
COc1ccc(CN2Cc3[nH]cnc3C[C@H]2C(=O)NCc2ccccc2)c2ccccc12	HEK cytotox 89µM, GPT2 inh inconclusive, hNpr1 antagonist inconclusive, NIH3T3 tox inconclusive | NPR1 antag cnf inconclusive | Npr2 selectivity inconclusive | FLuc counter inactive | GloSensor cGMP inactive
Fc1ccc(C2Cn3nnc(-c4nc(C5CCCCC5)no4)c3CO2)cc1 (centres undefined)	hNpr1 antagonist inconclusive | NPR1 antag cnf 12.2µM | Npr2 selectivity 9.68µM | FLuc counter inactive | GloSensor cGMP inactive
O=c1c2nc(-c3ccc4c(c3)OCO4)ccc2ncn1Cc1ccccn1	FLuc inh inconclusive, NIH3T3 tox inconclusive
